These results are taken from PubChem BioAssay (NCATS).

Each structure is given as a SMILES string. Inconclusive results are not listed. The source made the active and inactive calls. Unless noted, calls follow the shape of the dose curve; as a rule, active = well fitted curve in the direction sought with a large enough effect; inconclusive = small, poorly fitted or top-dose-only effect, or another doubt; inactive = no such curve, though single readings can be large; an effect the other way counts as inactive or inconclusive.

The target in assay [1] is Lysosomal acid glucosylceramidase (Homo sapiens) (UniProt P04062). Put plainly: Glucocerebrosidase-p2 (AID 348; in the data active = potency below about 10 µM; also: potency is read from the fitted curve at half-maximal effect). Particulars: purified GBA, blue fluorogenic substrate, 40 min. The gist of the method: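 Normal human glucocerebrosidase (0.2 nM) with blue fluorogenic substrate (80 uM final) in citrate/phosphate pH 5.9 with 10mM sodium taurocholate, 0.01% tween-20; 40 min RT, NaOH/glycine stop; fluorescence Ex 365/Em 440; AC50 from a titration from 0.6 nM upwards.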
Lysosomal acid glucosylceramidase (Homo sapiens), sequence (P04062 whole entry, looked up): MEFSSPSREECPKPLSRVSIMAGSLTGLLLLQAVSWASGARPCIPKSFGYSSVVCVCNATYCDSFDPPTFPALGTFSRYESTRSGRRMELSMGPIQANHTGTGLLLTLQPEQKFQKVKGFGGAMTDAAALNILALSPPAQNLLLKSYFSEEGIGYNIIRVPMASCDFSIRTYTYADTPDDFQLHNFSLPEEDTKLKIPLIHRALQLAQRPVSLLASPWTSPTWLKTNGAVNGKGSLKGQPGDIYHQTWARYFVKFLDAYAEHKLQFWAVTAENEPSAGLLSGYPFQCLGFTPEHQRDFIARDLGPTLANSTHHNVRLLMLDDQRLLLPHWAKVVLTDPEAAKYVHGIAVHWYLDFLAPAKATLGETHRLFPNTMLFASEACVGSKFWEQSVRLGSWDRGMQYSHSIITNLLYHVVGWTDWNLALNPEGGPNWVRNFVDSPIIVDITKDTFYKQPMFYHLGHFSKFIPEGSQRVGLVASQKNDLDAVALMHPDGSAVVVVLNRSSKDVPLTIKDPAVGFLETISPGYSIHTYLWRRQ

A short description of assay [2]: AP1 Signaling Pathway (AID 357; active = well fitted curve in either direction with a large enough effect, not every such curve was filed as active;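 also: ME-180 reporter cells stimulated with EGF at its EC50 level; % is scaled to controls: 0 for no effect and ±100 for the full control effect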). The conditions noted are these: ME-180 AP-1-bla reporter, EGF-induced, beta-lactamase ratio, 5 h; at 7.69 µM (top of the series) unless noted. In a few lines: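 Beta-lactamase reporter under AP-1 response element, ME-180 background. Stimulus: EC50 EGF. Compound exposure 5 h, 37 °C. Detection: CCF4, 2.5 h RT, 460/530 nm. Values: AC50 from titration.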

The target of assay [3] is Cytochrome P450 1A2 (Homo sapiens) (UniProt P05177). Kind of assay: p450-cyp1a2 (AID 410; calls by dose curve; also: potency is read from the fitted curve at half-maximal effect). The gist of the method: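 20nM CYP1A2, 100uM Luciferin-ME (=Km), 100mM KPO4; cpd 10 min RT; +NADPH regen, 60 min RT; stop/detect 20 min; luminescence. Normalized to furafylline 57 uM = full inhibition.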
Cytochrome P450 1A2 (Homo sapiens), sequence (P05177 whole entry, looked up): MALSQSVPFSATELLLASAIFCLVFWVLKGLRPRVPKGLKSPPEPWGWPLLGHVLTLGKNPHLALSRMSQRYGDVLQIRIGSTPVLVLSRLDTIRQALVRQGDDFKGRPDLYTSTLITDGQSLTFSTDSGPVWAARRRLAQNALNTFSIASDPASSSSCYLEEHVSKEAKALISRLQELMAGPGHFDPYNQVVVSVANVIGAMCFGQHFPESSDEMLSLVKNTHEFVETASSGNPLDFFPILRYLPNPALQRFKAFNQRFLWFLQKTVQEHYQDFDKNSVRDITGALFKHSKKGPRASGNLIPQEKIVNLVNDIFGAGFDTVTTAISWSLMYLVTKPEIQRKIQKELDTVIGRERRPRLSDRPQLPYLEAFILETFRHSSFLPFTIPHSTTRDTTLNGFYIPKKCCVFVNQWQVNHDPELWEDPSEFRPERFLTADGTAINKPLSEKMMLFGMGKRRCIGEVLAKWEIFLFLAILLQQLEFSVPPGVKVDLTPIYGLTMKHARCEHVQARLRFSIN
Assay [4] in a line: NFAT Signaling Pathway (AID 444; active = well fitted curve in either direction with a large enough effect, not every such curve was filed as active;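 also: carbachol stimulus at about its EC50 of 1 µM final; % is scaled to controls: 0 for no effect and ±100 for the full control effect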). The conditions noted are these: Jurkat NFAT-bla M1, carbachol, beta-lactamase ratio, 5 h; at 7.69 µM (top of the series) unless noted. The gist of the method:
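Read-out: CCF4 FRET ratio (460 nm/530 nm) after 1 h RT dye loading, used for %activity and AC50 from titration series. Cells: Jurkat NFAT-β-lactamase/M1 line, treated with compound plus 1 uM carbachol for 5 h, 37 °C.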

Assay [5] in a line: Stat Signaling Pathway (AID 446; active = well fitted curve in either direction with a large enough effect, not every such curve was filed as active;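 also: ME-180 cervical cancer cells given 40 pM IL-6 alongside compound; SIE-controlled beta-lactamase reporter measured as 460/530 nm FRET emission ratio; % is scaled to controls: 0 for no effect and ±100 for the full control effect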). Particulars: ME-180 SIE beta-lactamase reporter, IL-6 stimulated, 5 h; at 7.69 µM (top of the series) unless noted. In a few lines: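 Emission at 460 and 530 nm (excitation 405 nm) reports SIE-controlled beta-lactamase in ME-180 cells. Cells received compound with 40 pM IL-6 for 5 hrs at 37 C; data scaled between 300 pM IL-6 and 125 nM JAK-inhibitor controls.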

Assay [6] deals with Glucocorticoid receptor (Homo sapiens) (UniProt P04150). Put plainly: GR-GFP Redistribution (AID 450;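 active = compounds whose dose series gives a full or clear partial fitted curve of increased nuclear translocation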; also: potency is read from the fitted curve at half-maximal effect). The conditions noted are these: U2OS GR-GFP nuclear translocation, laser cytometry, 2 h.
Glucocorticoid receptor (Homo sapiens), sequence (P04150 whole entry, looked up, the tested form may be a part): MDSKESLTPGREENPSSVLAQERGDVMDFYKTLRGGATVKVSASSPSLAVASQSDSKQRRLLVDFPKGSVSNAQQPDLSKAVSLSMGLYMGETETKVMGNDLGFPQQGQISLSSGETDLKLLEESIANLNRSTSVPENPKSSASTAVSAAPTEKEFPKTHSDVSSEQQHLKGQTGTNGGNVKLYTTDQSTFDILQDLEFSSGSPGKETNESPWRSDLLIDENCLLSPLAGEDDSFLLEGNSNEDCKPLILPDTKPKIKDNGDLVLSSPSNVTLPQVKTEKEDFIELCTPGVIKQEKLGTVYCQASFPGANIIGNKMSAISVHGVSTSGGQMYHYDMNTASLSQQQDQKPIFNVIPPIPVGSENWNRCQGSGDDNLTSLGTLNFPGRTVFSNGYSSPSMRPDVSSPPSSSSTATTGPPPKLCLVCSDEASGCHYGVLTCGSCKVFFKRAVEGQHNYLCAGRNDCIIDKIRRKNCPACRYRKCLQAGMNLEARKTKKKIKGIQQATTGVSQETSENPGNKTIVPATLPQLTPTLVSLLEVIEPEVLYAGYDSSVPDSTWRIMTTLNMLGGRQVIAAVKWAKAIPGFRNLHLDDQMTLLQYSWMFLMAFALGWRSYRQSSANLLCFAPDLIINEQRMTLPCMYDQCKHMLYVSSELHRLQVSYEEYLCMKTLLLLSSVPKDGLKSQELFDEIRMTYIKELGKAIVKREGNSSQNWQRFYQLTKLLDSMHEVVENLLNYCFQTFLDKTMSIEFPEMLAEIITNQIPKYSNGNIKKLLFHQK
Assay [7] shares this target. Put plainly: GR-EFC Redistribution (AID 451; calls by dose curve; also: potency is read from the fitted curve at half-maximal effect). The conditions noted are these: CHO-K1 GR-EFC translocation, beta-gal luminescence, 2 h. The gist of the method: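 Translocation of GR-ED fusion to nuclear EA restores b-gal, read by luminescence after 1 h room-temperature detection. Engineered CHO-K1 biosensor cells, 1,000/well, exposed 2 h at 37 C to titrations up to 46 uM final.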

Assay [8] concerns the target Mitogen-activated protein kinase 10 (Mus musculus) (UniProt Q61831). Kind of assay: JNK3 AlphaScreen Assay (AID 530; active = well fitted curve in either direction with a large enough effect, not every such curve was filed as active;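 also: kinase came from lysate of stimulated human HepG2 cells; signal reports phosphorylation of biotinylated GST-cJun 1-79 at Ser73 with 10 µM ATP; % is scaled to controls: 0 for no effect and ±100 for the full control effect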). In a few lines:
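Kinase buffer: 20 mM Tris-HCl pH 7.6, 10 mM MgCl2, 1 mM DTT, 0.1 mM Na3VO4, 0.01% Tween-20; ATP 10 uM. Substrate biotin-GST-cJun(1-79), enzyme from activated HepG2 lysates. Detection by Ser73 phospho-antibody AlphaScreen.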
Background: In Alpha technology, singlet oxygen from a donor bead excites a nearby acceptor bead.

For assay [9], the target named is 3',5'-cyclic-AMP phosphodiesterase 4B (Homo sapiens) (UniProt Q07343). Put plainly: qHTS Assay for Inhibitors of PDE-IV (AID 607; active = well fitted activation curve with a large enough effect in the main read-out, with a control signal flat, not every such curve was filed as active; also: % of control where 0% means no effect). In a few lines: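 The readout is membrane depolarisation from a cAMP-sensing CNG channel, detected with a potential dye at ex 535/em 590. Cells were HEK293-derived (endogenous PDE-IV) at 1000 cells/well, titrated up to 22.9 uM final.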
3',5'-cyclic-AMP phosphodiesterase 4B (Homo sapiens), sequence (Q07343 whole entry, looked up): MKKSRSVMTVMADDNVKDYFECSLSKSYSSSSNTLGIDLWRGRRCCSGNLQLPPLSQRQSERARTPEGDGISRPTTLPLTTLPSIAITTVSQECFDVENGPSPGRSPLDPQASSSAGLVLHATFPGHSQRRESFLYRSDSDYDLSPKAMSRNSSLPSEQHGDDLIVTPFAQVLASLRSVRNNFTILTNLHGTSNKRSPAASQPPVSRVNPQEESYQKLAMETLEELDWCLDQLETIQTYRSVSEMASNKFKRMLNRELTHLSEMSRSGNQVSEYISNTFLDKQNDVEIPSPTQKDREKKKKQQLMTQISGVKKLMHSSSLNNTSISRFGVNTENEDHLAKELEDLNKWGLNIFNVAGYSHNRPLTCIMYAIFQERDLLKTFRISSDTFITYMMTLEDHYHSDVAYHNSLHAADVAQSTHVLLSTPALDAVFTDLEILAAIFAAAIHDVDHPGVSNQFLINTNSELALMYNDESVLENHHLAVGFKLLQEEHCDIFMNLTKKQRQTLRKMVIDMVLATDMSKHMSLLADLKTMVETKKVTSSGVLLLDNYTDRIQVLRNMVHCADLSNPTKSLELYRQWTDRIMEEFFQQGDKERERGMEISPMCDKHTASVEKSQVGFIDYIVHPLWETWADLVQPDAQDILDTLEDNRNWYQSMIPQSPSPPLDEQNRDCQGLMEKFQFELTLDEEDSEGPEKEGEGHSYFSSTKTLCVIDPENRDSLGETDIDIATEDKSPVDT

For assay [10], the target named is Cytochrome P450 3A4 (Homo sapiens) (UniProt P08684). Kind of assay: qHTS Assay for Inhibitors and Substrates of Cytochrome P450 3A4 (AID 884). Also: potency is read from the fitted curve at half-maximal effect; nearly all actives have a fitted effect of over 50% in size. In a few lines: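 Luminescent readout of luciferin produced by CYP3A4 (20 nM) dealkylation of Luciferin-PPXE, 25 uM (its KM). NADPH-driven reaction ran 60 min at RT after 10 min compound preincubation; data scaled to 57 uM ketoconazole as 100% inhibition.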
Cytochrome P450 3A4 (Homo sapiens), sequence (P08684 whole entry, looked up): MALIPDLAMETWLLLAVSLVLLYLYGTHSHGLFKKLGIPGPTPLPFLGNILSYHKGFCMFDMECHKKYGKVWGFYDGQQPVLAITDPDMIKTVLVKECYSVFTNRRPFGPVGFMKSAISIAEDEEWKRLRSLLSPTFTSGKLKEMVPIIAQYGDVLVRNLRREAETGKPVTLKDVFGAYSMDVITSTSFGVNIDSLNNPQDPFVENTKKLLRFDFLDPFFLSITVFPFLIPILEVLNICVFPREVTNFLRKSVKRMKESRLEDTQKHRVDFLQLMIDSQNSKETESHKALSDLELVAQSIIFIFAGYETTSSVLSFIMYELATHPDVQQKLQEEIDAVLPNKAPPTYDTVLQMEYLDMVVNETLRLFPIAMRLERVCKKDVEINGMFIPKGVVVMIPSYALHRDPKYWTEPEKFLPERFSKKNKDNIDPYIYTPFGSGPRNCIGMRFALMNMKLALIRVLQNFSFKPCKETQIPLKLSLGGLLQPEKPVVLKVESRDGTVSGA
In general terms: Quantitative high-throughput screening tests each substance at several concentrations.

Assay [11] shares this target. Put plainly: qHTS Assay for Activators of Cytochrome P450 3A4 (AID 885). Also: nearly all actives have a fitted effect of over 65% in size. In a few lines:
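Activators are scored by enhanced luminescence from CYP3A4 conversion of luciferin-PPXE (25uM, equal to KM) to luciferin, after 60 min at RT with an NADPH-regenerating system.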

In assay [12] the target is Cytochrome P450 2C19 (Homo sapiens) (UniProt P33261). Put plainly: qHTS Assay for Inhibitors and Substrates of Cytochrome P450 2C19 (AID 899). Also: potency is read from the fitted curve at half-maximal effect; nearly all actives have a fitted effect of over 60% in size. In a few lines:
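Luminescence readout of luciferin formed from 10uM Luciferin-H EGE (KM level) by 5 nM CYP2C19 in 50mM KPO4. 60 min NADPH-driven reaction at 37C after 10 min compound preincubation; data scaled to 57uM ketoconazole inhibition.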

Assay [13] can be described thus: Confirmation and Secondary Assay for Modulators of Hemoglobin Beta Chain Splicing at IVS2 654 locus (AID 910).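 Also: HeLa cells stably carrying EGFP split by mutant beta-globin IVS2-654 intron; per-well total GFP intensity by laser scanning cytometry after 2-day treatment; % of control where 0% means no effect.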 The gist of the method: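 Readout: per-well total peak green fluorescence (488 nm ex, 500–520 nm em) from objects 5–250 µm, reflecting correct splicing of an EGFP-654 reporter. Compounds were applied for 2 days at 37 °C to overnight-plated HeLa EGFP-654 cells; controls were DMSO and 500 nM IVS2-654 PNA.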

Assay [14] in a line: Confirmation and Secondary Assay for Modulators of Hemoglobin Beta Chain Splicing at IVS2 705 locus (AID 930).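 Also: HeLa cells stably expressing the EGFP-705 splicing reporter; GFP fluorescence per well restored by corrected splicing of the IVS2-705 intron in EGFP; % of control where 0% means no effect.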 The gist of the method: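 Per-well GFP, captured at 1 x 8 µm resolution with 488 nm excitation, served as the read-out for HeLa EGFP-705 cells incubated 2 days with test compound versus DMSO.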
Assay [15] in a line: qHTS Assay for Lipid Storage Modulators (AID 1519; calls by dose curve). Particulars: Drosophila S3 cells, BODIPY lipid droplet/cell ratio, laser cytometry, cells loaded with oleic acid; for activity change, negative = inhibition: at 57.5 µM (top of the series). In a few lines: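 Cells seeded at 5,000 per well were treated with compounds over a concentration series and loaded with oleic acid (400 uM, as added). Lipid droplet fluorescence (488 nm excitation, 500-530 nm channel) was read by laser-scanning cytometry and normalized to 20 uM Triacsin C.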

Assay [16] concerns the target Ubiquitin carboxyl-terminal hydrolase 1 (Homo sapiens) (UniProt O94782). Put plainly: Inhibitors of USP1/UAF1: Pilot qHTS (AID 504865). Also: nearly all actives have a fitted effect of over 35% in size. Also: potency is read from the fitted curve at half-maximal effect. The gist of the method:
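Deubiquitinase activity followed as kinetic rhodamine fluorescence release from 150 nM Ub-Rho. 1 nM USP1/UAF1 with compound, after 15 min room-temperature preincubation, in HEPES pH 7.8 buffer containing TCEP, EDTA, BSA and Tween-20.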

A short description of assay [17]: Primary qHTS for small molecule stabilizers of the endoplasmic reticulum resident proteome: Secreted ER Calcium Modulated Protein (SERCaMP) assay (AID 1508630). Also: % is scaled to controls: 0 for no effect and ±100 for the full control effect. The gist of the method: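 The SH-SY5Y reporter protocol was run at 3 concentrations up to 38.3 uM (primary) or 11 concentrations (follow-up): 16 h compound, 100 nM thapsigargin for 4 h, then extracellular luciferase luminescence.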

A short description of assay [18]: qHTS Assay for Identification of Small Molecule Agonists for Hypoxia Response Element Signaling Pathway (AID 914; active = well fitted activation curve with a large enough effect in the signal ratio, with a control signal flat, not every such curve was filed as active; the % refers to the signal ratio; also: % of control where 0% means no effect). The conditions noted are these: ME-180 (cervical carcinoma) HRE-bla reporter, beta-lactamase ratio, CoCl2, 17 h; activation: stronger effect = higher value. In a few lines:
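In Opti-MEM containing 0.5% dialyzed FBS and 10 mM HEPES, ME-180 HRE-bla cells received a compound titration and EC50 CoCl2. They were incubated 17 hours, then CCF4-loaded 2.5 hours at room temperature before ratio reading.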

Setting [19] is: measured here: cell count channel max response.
The mark [20] stands for this setting: measured here: lipid channel max response.

Cytochrome P450 2C19 (Homo sapiens), sequence (P33261 whole entry, looked up): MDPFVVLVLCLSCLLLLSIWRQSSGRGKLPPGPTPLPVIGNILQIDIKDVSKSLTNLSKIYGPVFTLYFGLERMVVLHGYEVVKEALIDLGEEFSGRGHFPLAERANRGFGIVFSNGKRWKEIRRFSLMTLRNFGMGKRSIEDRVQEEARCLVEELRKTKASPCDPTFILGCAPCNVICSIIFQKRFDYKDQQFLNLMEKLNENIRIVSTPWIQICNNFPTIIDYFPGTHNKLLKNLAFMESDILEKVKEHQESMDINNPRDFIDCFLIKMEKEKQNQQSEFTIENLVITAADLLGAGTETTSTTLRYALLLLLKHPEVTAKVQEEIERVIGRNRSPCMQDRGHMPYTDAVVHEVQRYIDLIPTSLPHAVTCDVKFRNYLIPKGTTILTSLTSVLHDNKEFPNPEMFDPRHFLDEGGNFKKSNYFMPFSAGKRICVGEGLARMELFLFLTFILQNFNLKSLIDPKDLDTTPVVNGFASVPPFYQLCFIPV
Ubiquitin carboxyl-terminal hydrolase 1 (Homo sapiens), sequence (O94782 whole entry, looked up): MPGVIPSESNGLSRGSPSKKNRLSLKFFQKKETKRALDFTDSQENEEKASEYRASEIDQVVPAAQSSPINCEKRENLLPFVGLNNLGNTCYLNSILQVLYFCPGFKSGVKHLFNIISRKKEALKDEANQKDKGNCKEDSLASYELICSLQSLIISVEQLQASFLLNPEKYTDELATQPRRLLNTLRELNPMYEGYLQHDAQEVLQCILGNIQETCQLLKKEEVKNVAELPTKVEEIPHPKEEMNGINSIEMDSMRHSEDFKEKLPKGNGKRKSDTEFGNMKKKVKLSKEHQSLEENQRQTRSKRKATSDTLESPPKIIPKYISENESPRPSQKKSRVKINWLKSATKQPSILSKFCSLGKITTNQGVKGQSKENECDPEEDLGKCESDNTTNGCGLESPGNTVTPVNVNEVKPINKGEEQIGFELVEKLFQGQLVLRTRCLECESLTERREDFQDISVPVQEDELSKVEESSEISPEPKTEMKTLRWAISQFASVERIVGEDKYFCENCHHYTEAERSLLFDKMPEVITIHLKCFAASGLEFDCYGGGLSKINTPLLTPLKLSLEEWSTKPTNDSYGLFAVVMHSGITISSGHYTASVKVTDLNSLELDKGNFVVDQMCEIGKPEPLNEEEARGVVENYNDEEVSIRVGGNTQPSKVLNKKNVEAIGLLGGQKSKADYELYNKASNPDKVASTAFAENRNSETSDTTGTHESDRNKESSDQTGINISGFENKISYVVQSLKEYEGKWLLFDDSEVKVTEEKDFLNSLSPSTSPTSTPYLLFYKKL

Regarding `COc1cccc(-c2nccc(NCc3cccc(C)c3)n2)c1`, the Potency in assay [1] was > 11.4 µM (inactive); in assay [3], 0.316 µM (active); in assay [6], > 46 µM (inactive); in assay [7] it was > 46 µM (inactive); in assay [10] it was 3.98 µM (active); in [12], 6.31 µM (active). Besides, the Potency in assay [16] is 35.5 µM (active). Besides, the activity change, negative = inhibition is -15.4% (inactive) in [2], -2.73% (inactive) in assay [4] and 7.01% (inactive) in assay [15]. Besides, the activity, negative = inhibition in [5] was -25.6% (inactive). For the same molecule, the outcome in [8], in [13] and in assay [14] was inactive. For the same molecule, the Potency result in assay [9], in assay [11] and in assay [17] was “inactive” throughout. In addition, the max response was -6.39% in assay [15] (setting [19]) and -3.6% in assay [15] (setting [20]).

Regarding `COc1ccccc1-c1cncnc1NCCc1cnc[nH]1`, the Potency is > 11.4 µM (inactive) in assay [1]; 1.26 µM (active) in assay [3]; > 46 µM (inactive) in assay [6]; > 46 µM (inactive) in assay [7]; 0.398 µM (active) in assay [10]; 0.0794 µM (active) in assay [12]. For the same molecule, the activity change, negative = inhibition in assay [2] was 1.24% (inactive); in assay [4], 3.21% (inactive); in [15], 11.3% (inactive). Also, the activity, negative = inhibition in assay [5] is -11.6% (inactive). Also, the molecule was called inactive in [8], in assay [13] and in [14]. In addition, the Potency result in assay [9], in assay [11], in assay [16] and in [17] was “inactive” throughout. Moreover, the results for the max response in [15] (setting [19]) and in assay [15] (setting [20]) were 12.9% and 26.1%, respectively.

On to `COCCNc1nc(-c2ccccc2CN(C)C)nc2ccccc12`, for which the Potency in assay [1] is > 11.4 µM (inactive); in [3] it was 10 µM (active); in [6], > 46 µM (inactive); in assay [7], > 46 µM (inactive). In addition, the activity change, negative = inhibition in assay [2] was 4.08% (inactive); in assay [4] it was -0.773% (inactive); in [15], 3.16% (inactive). Moreover, the activity, negative = inhibition in assay [5] is 10% (inactive). Also, the call in assay [8], in assay [13] and in assay [14] was inactive. Further, the Potency entry in assay [9], in assay [11], in assay [16] and in assay [17] was “inactive” in each case. The activation in [18] is 2.67% (inactive). Moreover, the results for the max response in [15] (setting [19]) and in [15] (setting [20]) were 2.38% and 6.21%, respectively.

Take `Cc1noc(C)c1-c1nccc(-n2ccnc2)n1`: the Potency in assay [1] is > 11.4 µM (inactive); in assay [3], 0.2 µM (active); in assay [6], > 46 µM (inactive); in [7], > 46 µM (inactive); in assay [10], 1.26 µM (active); in assay [12], 3.98 µM (active). The activity change, negative = inhibition is 3.6% (inactive) in [2], -0.351% (inactive) in assay [4] and 7.83% (inactive) in assay [15]. Further, in assay [5], the activity, negative = inhibition is 16.2% (inactive). The molecule was called inactive in [8], in assay [13] and in [14]. Besides, the Potency result in [9], in [11], in [16] and in assay [17] was “inactive” throughout. Also, the max response in assay [15] (setting [19]) is 12.5%; in [15] (setting [20]), 20.6%.

For the molecule `Cc1noc(C)c1-c1cc(NCc2ccccc2)ncn1`, the Potency was > 11.4 µM (inactive) in [1], 5.01 µM (active) in assay [3], > 46 µM (inactive) in [6] and > 46 µM (inactive) in [7]. Besides, the activity change, negative = inhibition in assay [2] is -3.94% (inactive); in assay [4] it was -10.6% (inactive); in [15], 9.87% (inactive). The activity, negative = inhibition in assay [5] was -12.8% (inactive). For the same molecule, the call in [8], in assay [13] and in assay [14] was inactive. Moreover, the Potency entry in assay [9], in [16] and in assay [17] was “inactive” in each case. The max response was determined as 11.1% in [15] (setting [19]) and 18% in [15] (setting [20]).
